# Source: PubChem BioAssay (several laboratories)
# ZTA counter: counter-screen for EBNA-1 inhibitors: inhibitors of Epstein-Barr virus ZTA; ZTA-DNA binding, fluorescence polarization; inhibition, % at 11 µM; hit rate 0.15% among 320,000; AID 2234; in the data active = inhibition above about 33%
# GRIN3A LBD mod: modulators (binders) of human NR3A ligand-binding domain | NR3A LBD differential scanning fluorimetry, Tm shift; 0% = protein alone, 100% = glycine-bound protein | Tm shift relative to glycine control, % at 25 µM | hit rate 2.5% among 340,000;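 active = melting temperature shift of at least 10% of the positive control shift, at one fixed dose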
# dFosB activator: activators of mouse delta FosB homodimer | P13346 | purified delta FosB, TAMRA-CDK5 oligo fluorescence polarization; percent of positive-control signal above neutral wells | activation, % at 25 µM | hit rate 0.99% among 340,000;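 active = mean activation above about 17%, with every replicate also reaching it, limit read from the data, passing the limit was not always enough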
# TPT1 inhibitor: blocks Candida albicans tRNA 2'-phosphotransferase; recombinant caTPT1, FP RNA substrate dephosphorylation; hit rate 0.81% among 300,000; inhibition, % at 5 µM; AID 1962;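 active = inhibition above the mean of all tested compounds plus 3 SD, set per screening campaign, cut at about 24% in these data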;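 also: plate controls were DMSO alone for no effect and ferristatin control at 100 nM for full effect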
# EBNA-1 inh: blocks EBNA-1 binding to DNA | EBNA-1 DNA binding, fluorescence polarization | inhibition, % at 14.8 µM | hit rate 0.34% among 300,000; in the data active = inhibition above about 28%
# Rpn11 block: Rpn11 (human) deubiquitinase inhibition | O00487 | human 26S proteasome, Ub4-pepOG fluorescence polarization; 20S core pre-blocked with epoxomicin | inhibition, % at 20 µM | hit rate 0.59% among 360,000;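 active = inhibition at 20 µM, scaled to each plate's controls, above about 33%, limit read from the data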
# Target sequence (O00487 whole entry, looked up): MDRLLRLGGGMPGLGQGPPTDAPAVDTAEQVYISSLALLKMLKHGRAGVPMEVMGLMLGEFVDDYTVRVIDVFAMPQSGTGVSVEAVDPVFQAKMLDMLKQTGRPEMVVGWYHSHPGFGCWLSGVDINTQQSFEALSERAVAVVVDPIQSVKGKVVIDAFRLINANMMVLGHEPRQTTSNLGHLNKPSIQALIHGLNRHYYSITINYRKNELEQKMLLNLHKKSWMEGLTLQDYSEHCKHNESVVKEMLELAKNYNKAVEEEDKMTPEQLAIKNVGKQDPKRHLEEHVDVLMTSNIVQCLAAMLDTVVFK
# caTPT1 confirm: TPT1 (C. albicans) inhibition, confirmation | hit rate 74% among 2,400 | recombinant caTPT1, fluorescence polarization, RNase T1 coupled | AID 2149 | inhibition, % at 5 µM | shares compounds with TPT1 inhibitor;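 active = inhibition above the primary screen limit, the mean inhibition of all tested compounds plus 3 SD, cut at about 25% in these data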
# RNase T1 counter: blocks Aspergillus oryzae RNase T1, a TPT1 counter-screen. RNase T1 cleavage, fluorescence polarization, 1536-well. inhibition, % at 5 µM. shares compounds with TPT1 inhibitor. hit rate 83% among 2,400;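 active = inhibition above the solvent-only control well mean plus 3 SD, limit set per screening run, cut at about 23% in these data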;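 also: plate controls were DMSO wells with enzyme for no effect and wells without RNase T1 for full effect; inhibitors block cleavage so intact labeled substrate keeps polarization high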
# Target sequence (P00651 whole entry, looked up): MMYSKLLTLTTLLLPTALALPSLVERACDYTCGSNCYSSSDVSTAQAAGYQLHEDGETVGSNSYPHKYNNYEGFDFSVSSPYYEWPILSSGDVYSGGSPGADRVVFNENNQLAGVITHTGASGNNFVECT
# * = called active by the depositor; nt = not tested or not shown. Rows were chosen to be rich in hits. Some 4.5% of all compounds tested hit in one or more screens of this group.
SMILES,ZTA counter,GRIN3A LBD mod,dFosB activator,TPT1 inhibitor,EBNA-1 inh,Rpn11 block,caTPT1 confirm,RNase T1 counter
COc1cc(NC(=O)c2ccccc2)c(OC)cc1NC(=O)Cc1ccc(F)cc1,14,2,-6,0,-6,1,nt,nt
COc1ccc(/C=C2\Oc3cc(OCC(=O)N4CCC(C(=O)O)CC4)ccc3C2=O)c(OC)c1,-10,0,3,65*,6,nt,90*,98*
CSCCC(NC(=O)COc1ccccc1)C(=O)OCC(=O)c1ccccc1 (stereo not given),-7,0,-6,0,8,-1,nt,nt
COc1ccc(OC)c(CCNC(=O)c2ccc(CS(=O)Cc3ccc(Cl)cc3)o2)c1 (stereo not given),-2,-4,-7,-1,2,-3,nt,nt
COc1ccc2ccccc2c1/C=N/N1C(=O)CSC1=S,7,0,-10,27*,0,39,9,12
CN(C)c1ccc(/C=C2\SC(=O)N(CC(O)Cn3c4ccccc4c4ccccc43)C2=O)cc1 (stereo not given),2,2,-1,76*,22,5,52*,72*
CC1CC(=O)Nc2ccccc2N1S(=O)(=O)c1ccc(Cl)cc1 (stereo not given),8,-1,2,74*,-3,-2,2,7
O=C(NCCN1CCOCC1)c1ccc(=O)n(Cc2ccc(Cl)cc2)c1,-28,1,4,1,-10,-3,nt,nt
CCOc1ccccc1C(=O)NCC(=O)N1CCN(Cc2ccc3c(c2)OCO3)CC1,13,-2,-13,nt,nt,0,nt,nt
S=C(NCCCc1ccccc1)Nc1ccccc1,nt,-9,-10,nt,nt,0,nt,nt
COc1ccc(CCNC(=O)c2ccc3c(c2)NC(=O)C(CSCc2cc(C)ccc2C)N3)cc1OC (stereo not given),-8,nt,nt,129*,5,nt,124*,122*
O=C(c1ccc(N2CCCC2=O)cc1)N1CCOCC1,3,1,0,65*,-2,-9,5,6
CC[n+]1c(/C=C/N(C)c2ccccc2)oc2ccccc21,3,0,-4,36*,4,nt,49*,61*
CC1(C)OC(=O)C(=Cc2ccc(-c3ccc(S(N)(=O)=O)cc3)o2)C(=O)O1,-13,-6,2,28*,2,15,8,13
COc1ccc(N2C(=O)CSC2c2ccc3c(c2)OCO3)c(OC)c1 (stereo not given),13,1,0,40*,1,1,5,8
CC(CCc1ccccc1)NC(=O)CC(C)c1ccccc1 (stereo not given),1,-1,-5,-1,5,-6,nt,nt
COc1ccc2nc(N3C(=O)/C(=C/c4ccccc4)NC3=S)sc2c1,11,6,-11,111*,12,nt,115*,119*
CS(=O)(=O)NNC(=O)c1cc2cc3ccccc3nc2s1,12,0,-3,3,-2,-2,nt,nt
O=C(CCCCl)Oc1ccc2cc(-c3ccc4ccccc4n3)c(=O)oc2c1,11,-2,-3,49*,4,33,35*,42*
CCN(C(=O)COC(=O)CCn1c(C)csc1=O)c1c(N)n(Cc2ccccc2)c(=O)[nH]c1=O,0,-1,-6,nt,nt,3,nt,nt
O=C(c1cc2cc(Cl)ccc2[nH]1)N1CCN(c2ccccn2)CC1,-11,-1,-2,-6,12,4,nt,nt
CCN(CC)C(=O)C1=C(C)N(Cc2ccccc2)C(=O)C(CC(=O)NCCc2ccccn2)C1 (stereo not given),nt,nt,nt,nt,nt,3,nt,nt
Cc1cc(/C=C(/C#N)c2nc3ccccc3[nH]2)c(C)n1-c1cc(C(=O)O)cc(C(=O)O)c1,nt,-2,-4,nt,nt,20,nt,nt
CCN1C(=S)N[C@@H](c2cccs2)C(C(=O)OC)=C1C,-4,3,-1,-2,0,4,nt,nt
Cc1ccc(N(C(=O)c2csnn2)C(C(=O)NC2CCCC2)c2cccnc2)c(C)c1 (stereo not given),3,-1,-8,2,-5,7,nt,nt
COc1cc(/C=C/C(=O)OCC(=O)c2c(N)n(C)c(=O)n(C)c2=O)ccc1OCC#N,3,0,-10,-2,1,-1,nt,nt
